This is an account of results in PubChem BioAssay AID2653 (National Center for Advancing Translational Sciences (NCATS), 2010).

Inconclusive results are not listed. Unmarked numbers belong to inactive results. The call rests on the fitted dose curve; in most records, active means well fitted curve in the direction sought with a large enough effect; inconclusive means small, poorly fitted or top-dose-only effect, or another doubt; inactive means no such curve, though single readings can be large or run the other way.

This assay can be described thus: Secondary Assay for Activators of Human Pyruvate Kinase M2 isoform - Cell Titer Glo Cytotoxicity for Probe SAR. Further: % of control where 0% means no effect. To be noted: HeLa viability, CellTiter-Glo ATP luminescence, 24 h; series mostly up to 58.2 µM; activity change, negative = cytotoxicity: at the top concentration. The protocol: NIH Chemical Genomics Center [NCGC]
Matthew G. Vander Heiden, M.D., Ph.D. [Harvard Medical School, 77 Avenue Louis Pasteur, Boston, MA 02115]
We have identified a series of activators of the M2 isoform of human pyruvate kinase. The assay described here examines the cytotoxicity of these compounds by measuring the total ATP content of Hela cells after 24 hrs of exposure to compound.
500 Hela cells/ 4ul in media (DMEM with high glucose, 10% FBS, 1x Pen Strep, 1x NEAA) were dispensed into a white solid 1536-microwell plate with a Thermo Multidrop. The plates were incubated at 37 degrees Celsius for 24 hours. The cells were then treated with compounds using the Kalypsys pin tool, delivering 23 nl of test compounds and the control doxorubicin. The plates were then incubated for an additional 24 hours at 37 degrees C after which 4 ul of Promega Cell-Titer Glo was dispensed using the Thermo Multidrop. The plates were incubated at room temperature for 10 min before reading luminescence on the Perkin Elmer ViewLux with images collected with 2x binning and a 5 sec exposure time.
In general terms: ATP-based viability assays read luminescence as a measure of living cells.
As for `COc1ccc(Nc2c(-c3ccc(C)o3)nc3ccccn23)cc1`, the “activity change, negative = cytotoxicity” value is -10.2%. As for `O=C1CCc2cc(S(=O)(=O)Nc3cccc(C(F)(F)F)c3)ccc2N1`, the figure is -44.3%. For the compound `Cc1ccc(NS(=O)(=O)c2cc3c(cc2-c2ccsc2)NC(=O)CO3)cc1C`, the “activity change, negative = cytotoxicity” value was -16.1%. On to `O=C1CCc2cc(S(=O)(=O)Nc3ccccc3F)ccc2N1`, for which the “activity change, negative = cytotoxicity” value is -28.6%.

On to `O=C1c2ccccc2C(=O)N1c1cccc(=O)[nH]1`, for which the “activity change, negative = cytotoxicity” value is 1.18%. The value for `O=C1CCc2cc([S+](=O)([O-])Nc3ccc(N[S+](=O)([O-])c4ccc5c(c4)CCC(=O)N5)cc3)ccc2N1` was -12.1%; that for `COc1cccc(Cn2ncc3c4sc(S(C)=O)cc4n(C)c3c2=O)c1` (stereo not given) was -2.09%; that for `O=C1CCc2cc(S(=O)(=O)Nc3ccc(F)cc3)ccc2N1` was -16.1%. As for `Cc1ccc(-c2nc3cnccn3c2Nc2ccc(C(C)C)cc2)o1`, the figure is -17.3%; as for `O=S1(=O)N=C(Oc2ccc(Cl)cc2)c2ccccc21`, 2.68%; as for `CCNc1cccc(S(=O)(=O)N2CCCN(S(=O)(=O)c3ccc4c(c3)OCCO4)CC2)c1`, -20.9%. `Cc1cc(C)n2c(Nc3ccccc3)c(-c3ccc(C)o3)nc2n1`: the “activity change, negative = cytotoxicity” value is -18%. The value for `O=C1c2ccccc2C(=O)N1c1noc2ccccc12` was -26.9%; that for `Cc1ccn2c(NC3CCCCC3)c(-c3ccc(C)o3)nc2c1` was -12.8%; that for `COc1ccc(NS(=O)(=O)c2ccc3c(c2)CCC(=O)N3)cc1` was -24.1%. As for `Cc1ccc(NS(=O)(=O)c2cc3c(cc2Br)NC(=O)CO3)cc1C`, the figure is -10.6%; as for `Cc1ccc2nc(-c3ccc(C)o3)c(Nc3ccc(Cl)cc3)n2c1`, -21.4%; as for `Cc1ccc(NS(=O)(=O)c2cc3c(cc2F)NC(=O)CC3)cc1C`, -6.84%.

`Cc1ccc(NS(=O)(=O)c2ccc3c(c2)CCCC(=O)N3)cc1C`: the “activity change, negative = cytotoxicity” value is -1.83%. The value for `Cc1ccc(Cl)cc1NS(=O)(=O)c1cc2c(cc1F)NC(=O)CC2` was -9.55%; that for `Cc1ccc(NS(=O)(=O)c2cc3c(cc2Cl)NC(=O)C3)cc1C` was -14.7%.

With `Cc1ccc(Nc2c(-c3ccc(C)s3)nc3ccccn23)cc1`, the “activity change, negative = cytotoxicity” value is -13.6%. As for `O=C1c2ccccc2C(=O)N1c1nccs1`, the figure is -15.3%; as for `CN(C)c1cccc(S(=O)(=O)N2CCN(S(=O)(=O)c3ccc4c(c3)OCCO4)CC2)c1`, -1.98%. As for `Cc1ccc2nc(-c3ccc(C)o3)c(Nc3ccc(F)cc3)n2c1`, the figure is -24%; as for `Cc1ccc(NS(=O)(=O)c2ccc3c(c2)CCC(=O)N3)cc1F`, -1.87%; as for `Cc1ccc(NS(=O)(=O)c2ccc3c(c2)N(C)CCO3)cc1C`, -7.1%.

With `Cc1ccc(NS(=O)(=O)c2cc3c(cc2F)NC(=O)CC3)cc1Cl`, the “activity change, negative = cytotoxicity” value is -30.8%.

As to `O=C1CCc2cc(S(=O)(=O)Nc3ccc(Cl)c(Cl)c3)c(F)cc2N1`, the “activity change, negative = cytotoxicity” value is -16.9%. As for `COc1ccc(-c2nc3cccc(C)n3c2Nc2ccc(C)cc2)cc1`, the figure is -17%; as for `CNc1cccc(S(=O)(=O)N2CCN(S(=O)(=O)c3ccc4c(c3)OCCO4)CC2)c1`, -2.61%. As for `Cc1ccc(NS(=O)(=O)c2ccc(N3CCCC3=O)cc2)cc1C`, the figure is -23%. As for `Cc1ccc(-c2nc3ccccn3c2Nc2ccccc2C)o1`, the figure is -15.4%.

Regarding `O=C1CCc2cc(S(=O)(=O)Nc3ccc4c(c3)OCCO4)ccc2N1`, the “activity change, negative = cytotoxicity” value was -28.2%. For the compound `O=C1c2ccccc2C(=O)N1Cc1cccnc1`, the “activity change, negative = cytotoxicity” value was -7.71%. As for `O=C1c2ccccc2C(=O)N1c1ccccc1O`, the figure is -14.7%; as for `Cc1ccc(NS(=O)(=O)c2ccc3c(c2)n(C)c(=O)n3C)cc1C`, -15.9%; as for `O=S1(=O)N=C(Oc2cccc(Cl)c2)c2ccccc21`, -7.68%. As for `Cc1ccc(NS(=O)(=O)c2ccc3c(c2)oc(=O)n3C)cc1C`, the figure is -9.4%; as for `COc1ccc(N2C(=O)c3ccccc3C2=O)cc1`, 0.623%.
